Bioassay records as filed in PubChem.
In the library only some 4.2% were active in any assay of this set; here they are far more common.
uPA generation – qHTS for Inhibitors of Cell Surface uPA Generation; 330,000 tested, 0.31% active; Potency, µM (top dose mostly 38.3 µM), for inactives: at the top dose activity change, negative = inhibition, actives largely listed as inhibitors; cell surface uPA generation assay, qHTS; AID 540303, 2011; active means well fitted inhibition curve with a large enough effect; inconclusive means small, poorly fitted or top-dose-only effect; inactive means no such curve, though single readings can be large or run the other way; tested in mouse RAW 264.7 cells; further: potency means the concentration at half of the fitted maximal effect; on the % scale 0 is the no-effect control and ±100 the full control effect; nearly all actives have a fitted effect of over 55% in size
TCR act – Activators of T cell receptors: qHTS campaign; 330,000 tested, under 10 active; Potency, µM (doses to about 9.22 µM), inactives show top-dose activation of IL-2 secretion, hits mostly activators; primary human leukocytes, anti-CD3, IL-2 HTRF, 48 h; further: % of control where 0% means no effect
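Readout: HTRF IL-2, Eu-cryptate/d2 antibody pair, 320nm excitation, 665nm emission. Stimulus: a-CD3 beads, no co-stimulation. Cells: primary human leukocytes. Exposure: 48 hr with compound.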
Sfp inh – qHTS Assay for Inhibitors of Bacillus subtilis Sfp phosphopantetheinyl transferase (PPTase). 4'-phosphopantetheinyl transferase ffp (Bacillus subtilis), Q9F4F7. Biochemical Sfp PPTase activity, qHTS. Potency, µM, for inactives: largest response in the series, negative = inhibition, most hits filed as inhibitors. 310,000 tested, 3.5% active. AID 1490, 2009;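 further: the enzyme is Sfp with the accession as filed and its product quenches rhodamine fluorescence; potency means the concentration at half of the fitted maximal effect; 0% = enzyme reaction without inhibitor and -100% = no enzyme wells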
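Sfp 15 nM + cpd, 15 min RT; start w/ rhodamine-CoA 5 uM, BHQ-2-YbbR 12.5 uM (final); 50 mM Hepes pH 7.6, 10 mM MgCl2, 0.01% NP-40, 0.01% BSA; read 525/598 nm at 0 and 30 min.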
ClpP mod – qHTS Assay for Activators of ClpP | ATP-dependent Clp protease proteolytic subunit (Bacillus subtilis (strain 168)), P80244 | purified B. subtilis ClpP, FRET peptide cleavage, 20 min | Potency, µM (titrated, usually from 57.5 µM), for the others: at the top dose activity change, negative = active | 340,000 tested, 1.9% active | AID 651965, 2013; active means well fitted falling curve with a large enough effect; inconclusive means small, poorly fitted or top-dose-only effect; inactive means no such curve, though single readings can be large or run the other way; further: potency means the concentration at half of the fitted maximal effect; the source files actives as falling curves though it sought activators and does not explain the sign; nearly all actives have a fitted effect of over 65% in size
Target sequence (P80244 whole entry, looked up): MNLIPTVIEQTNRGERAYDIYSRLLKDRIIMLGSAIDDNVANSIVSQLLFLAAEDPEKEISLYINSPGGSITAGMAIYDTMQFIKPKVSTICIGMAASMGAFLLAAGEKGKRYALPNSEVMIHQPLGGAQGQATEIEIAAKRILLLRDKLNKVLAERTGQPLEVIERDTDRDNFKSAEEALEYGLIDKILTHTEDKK
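FRET quenching reversal measured ClpP activation: 10 microg/mL B. subtilis ClpP at pH 8 with the FRET-FV decapeptide, read at 430 nm after 320 nm excitation. The 20-min minus 0-min signal was scaled between DMSO/no-enzyme wells and ADEP (5.8 microM final).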
ClpP validation – qHTS Assay for Activators of ClpP: Hit Validation of Inhibitors. shares compounds with ClpP mod. purified B. subtilis ClpP, FRET-FV substrate cleavage, 20 min. Potency, µM (series often up to 57.5 µM), inactives show at the top dose activity change, negative = inhibition, hits mostly inhibitors. 470 tested, 40% active; further: potency means the concentration at half of the fitted maximal effect; on the % scale 0 is the no-effect control and ±100 the full control effect; nearly all actives have a fitted effect of over 70% in size
* hit, by the source's call; u = inconclusive; x = no result shown; [ ] = dose if it differs, or a comment. Unless noted, the call rests on the fitted dose curve; in most records, active means well fitted curve in the direction sought with a large enough effect; inconclusive means small, poorly fitted or top-dose-only effect, or another doubt; inactive means no such curve, though single readings can be large; an effect the other way counts as inactive or inconclusive.

SMILES | uPA generation | TCR act | Sfp inh | ClpP mod | ClpP validation
O=c1n(Cc2ccc(Cl)cc2)c2sc3c(c2c2ncnn12)CCCC3 | -4.5% | -3.1% | -22.8% | 2.82µM* | -3.3%
Cc1ccc(S(=O)(=O)N(C)C)cc1NC(=O)COC(=O)COc1ccc2c(C)cc(=O)oc2c1 | -11.6% | 3.8%[46.1 µM] | x | 88.4% | -24.0%
NC(Cc1ccc(O)c([N+](=O)[O-])c1)C(=O)O (stereo not drawn) | 4.1% | -4.1%[46.1 µM] | u | -1.1% | x
COc1ccc(NS(=O)(=O)c2ccc(C)c(C(=O)NNC(=O)c3ccccc3O)c2)cc1 | -1.1% | -7.0% | x | 71.7% | 0.3%
Oc1ccc(/C=C/c2ccc(/C=C/c3ccc(O)cc3)c(Br)c2)cc1 | x | x | x | x | -18.9%
FC(F)(F)c1cccc(NC(=S)NCc2ccc(Cl)cc2)c1 | -2.5% | 12.3% | 19.2% | x | x
CCn1c(SCC(=O)N2CCN(c3ccccc3)CC2)nc2c(c1=O)SC(C)C2 (stereo not drawn) | -3.0% | -6.1%[46.1 µM] | 13.8% | 1.5% | x
CC(=O)C1C(=O)c2c(cccc2[N+](=O)[O-])C1=Nc1ccccc1C (stereo not drawn) | x | x | -5.7% | x | x
Cc1ccc2[nH]c3c(=O)n(CCN4CCNCC4)cnc3c2c1 | 2.2% | 2.8% | 1.1% | 8.91µM* | 21.7µM*
O=C(NC1CC1)c1cc(=S)[nH]c2ccccc12 | 4.7% | 3.7%[46.1 µM] | x | -1.2% | x
Cc1cccc(CC(=O)Nc2ccc(C(=O)N3CCCCC3)cc2)c1 | -0.2% | -6.5% | 8.7% | 3.16µM* | -0.2%
c1ccc(Oc2cc(-n3cncn3)ncn2)cc1 | -1.2% | 0.0%[46.1 µM] | 4.2% | 2.82µM* | -0.5%
CCOc1cc(C2NN=C(c3ccccc3)S2)ccc1OCc1ccccc1Cl (stereo not drawn) | -5.9% | 8.3% | -12.9% | 3.55µM* | u
O=C(Nc1nnc(-c2ccncc2)s1)C1CCCO1 (stereo not drawn) | -1.4% | 6.2% | -58.0% | 6.31µM* | 12.2µM*
CCn1c(-c2cccs2)nc2ccccc21 | -1.8% | -0.4%[46.1 µM] | 5.8% | 3.16µM* | 13.7µM*
Cc1ccc2nc3c(cc(C#N)c(=O)n3-c3nnc(SCc4ccccc4)s3)c(=O)n2c1 | x | x | x | 4.5% | x
COc1ccc(-c2nc3ccccc3s2)cc1NC(=O)c1cccc(F)c1 | x | x | x | 73.5% | u
N#Cc1ccc(NC(=O)c2ccc3c(c2)nnn3C2CCCC2)cc1 | x | x | x | -1.7% | x
CCN(CC)CCCNC(=O)c1cn(CCOC)c(=O)c2c1c1ccccc1n2C | -1.3% | x | -15.7% | 10µM* | 21.7µM*
CCOc1ccc(N=C2Sc3nc4ccc(C)cc4cc3CN2CCOC)cc1 | 2.7% | 6.8% | u | -1.8% | x
CN(C)c1cccc(C(=O)Nc2ccc(-c3nc4ccccc4s3)cc2)c1 | x | x | x | 3.55µM* | -0.7%
Cc1ccc(-c2nnc(-c3ccccc3S(=O)(=O)Cc3ccc(Cl)cc3)o2)cc1 | -7.0% | -0.7% | 16.7% | 64.6% | 13.7µM*
CCn1c(=O)cc(SCC(=O)NCCc2ccc(Cl)cc2)c2ccccc21 | x | x | x | -14.2% | x
Cc1ccccc1Nc1c(-c2cc(Br)ccc2F)nc2ccccn12 | x | x | x | 4.47µM* | -7.3%
COc1cccc(C(=O)N(Cc2ccc(N(C)C)cc2)Cc2ccco2)c1 | x | x | x | -0.6% | x
SMILES | uPA generation | TCR act | Sfp inh | ClpP mod | ClpP validation
COc1ccccc1C(=O)Nc1ccc(-c2nc3ccccc3s2)c(C)c1 | x | x | x | 2µM* | -0.6%
Cc1ccc(C)n1-c1ccc(N2CCOCC2)cc1 | -3.7% | 6.6% | -53.3% | -2.2% | x
CCN1CCc2nc3sc(C(=O)Nc4cccc(Cl)c4C)c(N)c3cc2C1 | x | x | x | -16.6% | x
COc1cccc(-c2cn3c(n2)sc2cc(C(=O)NC4CCCCC4)ccc23)c1 | x | x | x | u | 24.3µM*
COc1ccc(-c2cc3nc(-c4ccccc4)cc(N4CCC5(CC4)OCCO5)n3n2)cc1 | 16.3% | 3.7% | -15.3% | 7.08µM* | 4.85µM*
Cc1cc(C)cc(N(C)S(=O)(=O)c2nnc(NC(=O)COc3ccc(Cl)cc3)s2)c1 | x | x | x | 1.7% | x
CCOc1ccc(CC(=O)Nc2c(C(=O)Nc3ccc(OC)cc3OC)oc3ccccc23)cc1 | x | x | x | 31.1% | 19.3µM*
COc1ccccc1NC(=O)c1oc2ccccc2c1NC(=O)c1ccco1 | x | -67.3% | -10.6% | 147.6% | 21.7µM*
O=C(Nc1ccccc1)c1cc2c(-c3ccccc3)nn(-c3ccccc3)c2s1 | x | x | x | 7.08µM* | 19.3µM*
COc1ccc(C(C(=O)NC2CCCC2)N(C(=O)c2ccco2)c2cc3c(cc2C(C)=O)OCO3)cc1 (stereo not drawn) | 3.3% | 4.3% | -12.3% | 3.16µM* | -0.4%
Cc1cc(=O)oc2c(C)c(OC(=O)c3ccco3)ccc12 | 3.4% | 1.4% | x | 31.5% | 6.8%
CCOc1ccc(N(C(=O)CNC(=O)c2ccco2)C(C(=O)NC2CCCC2)c2ccco2)cc1 (stereo not drawn) | -0.2% | 0.1% | -3.6% | 3.16µM* | 0.2%
COc1ccc(CCNc2oc(Cc3ccccc3)nc2C#N)cc1OC | -2.4% | -0.8% | -0.1% | -1.3% | x
O=C(NCc1ccccc1)C(c1ccc(-c2ccccc2)cc1)N1CCN(CCN2CCOCC2)CC1 (stereo not drawn) | x | x | x | 1.5% | x
Cc1cc(C)n2nc(-c3sccc3-n3c(C)ccc3C)cc2n1 | -6.8% | 0.6% | 4.6% | 35.5% | u
COc1cccc(NC(=O)Cn2c(-c3cncs3)nc3ccccc32)c1 | -3.6% | -5.4% | 9.8% | 8.91µM* | -7.1%
Cc1ccc(N2CCN(C(=O)C(=O)c3ccc4c(c3)OCO4)CC2)cc1 | x | x | x | -4.8% | x
COc1ccccc1-c1nn2c(-c3ccc(C(C)(C)C)cc3)nnc2s1 | x | x | -4.5% | x | x
CCN(c1cc(C)cc(C)c1)S(=O)(=O)c1nnc(NC(=O)c2ccccc2C)s1 | x | x | x | -5.6% | x
CCCc1c2ccccc2nc2ccccc12 | 1.0% | 4.4%[46.1 µM] | -10.6% | 7.08µM* | 19.3µM*
CC(C)CCNc1ncnc2c1nnn2Cc1ccccc1Cl | -3.6% | 1.3% | 8.2% | 10µM* | -2.4%
CCOC(=O)c1oc2ccccc2c1NC(=O)COc1cccc(OC)c1 | x | -2.0% | 18.4% | 48.4% | 19.3µM*
O=C1CC2(CCCCC2)CC(=O)N1CCc1ccccc1 | -1.6% | 3.5% | x | x | x
CC(Nc1nc(N2CCN(S(C)(=O)=O)CC2)nc2ccccc12)c1ccccc1 (stereo not drawn) | -3.1% | -7.1% | -9.2% | 3.98µM* | 24.3µM*
Cc1cccc(NC(=O)C(=O)NCC2CCCN2S(=O)(=O)c2cccs2)c1 (stereo not drawn) | x | x | x | 2.0% | x
Clc1nc(NCc2ccco2)c2ccccc2n1 | x | x | x | 4.0% | x
O=C(O)Cc1ccc(N2N=C(c3ccccc3)CC2=O)cc1 | x | x | x | 4.5% | x
COc1cccc(-n2sc3c(c2=S)-c2cc(OC)ccc2NC3(C)C)c1 | -10.1% | 10.6% | 26.1% | 1.8% | x
O=C1Cc2cc(S(=O)(=O)N3CCNCC3)ccc2N1 | 2.0% | -3.2%[46.1 µM] | x | 104.3% | 5.9%
